In PubChem BioAssay AID2685 (National Center for Advancing Translational Sciences (NCATS), 2010):
Among all 320,000 compounds or so, about 2,100 (0.66%) were called active. Another 53% or so got no clear call; they are omitted. The call rests on the fitted dose curve; in most records, active means well fitted inhibition curve with a large enough effect in the signal ratio, with a control signal flat (not every such curve was filed as active); inconclusive means small, poorly fitted or top-dose-only effect, or effect the other way, or a change in a side signal; inactive means flat fitted curve, though single readings scatter; the % refers to the signal ratio. What follows is part of a selection rich in actives, with near analogues and random picks from the rest.

Test: qHTS Assay for Lipid Storage Modulators in Drosophila S3 Cells;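 on cell number change: cells counted by Cell Tracker Red CMTPX staining in the red channel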; on lipid storage change, negative = inhibition: on the % scale 0 is the no-effect control and ±100 the full control effect
Conditions: BODIPY lipid droplet fluorescence, 18-24 h, cells fed with added oleic acid; cell number change: measured here: cell count max response; series mostly up to 46.1 µM; lipid storage change, negative = inhibition: at the top concentration
Summary of the method: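 Laser-scanning cytometry quantifies lipid droplet accumulation (500–530 nm total intensity; droplet/cell object ratio) in oleic acid-fed (400 uM added) Drosophila S3 cells treated with a concentration series. 20 uM Triacsin C defined 100% inhibition.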
Potency means the concentration at half of the fitted maximal effect.

SMILES	lipid storage change, negative = inhibition	cell number change [%]	Potency	outcome
COc1cc(-c2cc(-c3ccc(N)cc3)[nH]c(=O)c2C#N)cc(OC)c1OC	11.6% (inactive)	28		
CCOc1ccc(-c2cc(CCCC(=O)NCc3ccco3)no2)cc1	21.6% (inactive)	7.38		
CN1C(=O)/C(=C/c2ccc(O)c([N+](=O)[O-])c2)N(C)C1=S	3.49% (inactive)	0.447		
O=C(NCc1cccnc1)C1CCN(c2ccc(S(=O)(=O)N3CCOCC3)cc2Cl)CC1		0.843		inactive
CC(c1ccccn1)N(CCN(C)C)C(=S)Nc1cccc(F)c1 (stereo not given)				inactive
COc1ccc(N2CCN(C(=O)CN3C(=O)NC4(CCCCCC4)C3=O)CC2)cc1		-6.83	5.8 µM (active)	
C=CCn1c(=O)c(C(=O)Nc2ccccc2C)c(O)c2ccccc21		-12.3	18.4 µM (active)	
Oc1ccccc1-n1c(-c2ccccc2)ccc1-c1ccccc1		-6.63	2.06 µM (active)	
Cc1ccc(S(=O)(=O)N2CCCCC2CCNC(=O)C(=O)NC2CCCC2)cc1 (stereo not given)		-16.3	0.184 µM (active)	
CCOC(=O)C(=O)NNc1ccc(Cl)cc1	7.67% (inactive)	0.213		
O=C(OCCc1cc2ccccc2c(=O)o1)c1cccc(Br)c1		-23.3	0.13 µM (active)	
O=C(NCCCN1CCOCC1)c1ccc2ccccc2c1				inactive [at 0.0737 µM]
CCOc1ccccc1NC(=S)NC1CC2CCC1C2 (stereo not given)	8.44% (inactive)	6.16		
CC(=O)OCn1nnc2ccccc2c1=O	3.6% (inactive)	12.3		
COC(=O)c1ccc2c(=O)n(CCCCCC(=O)O)c(=S)[nH]c2c1	5.22% (inactive)	9.06		
O=C(COC(=O)c1c(Cl)cccc1Cl)NC1CCCCC1	3.06% (inactive)			
CCC(=O)N/N=C/c1ccc(-c2ccc([N+](=O)[O-])cc2)o1	20.1% (inactive)	3.62		
COc1ccc(C(=O)N/C(=C\c2cn(C)c3ccccc23)C(=O)N2CCN(C)CC2)cc1OC		0.763		inactive
CCOc1ccc(S(=O)(=O)N2CCCC(C(=O)NCc3ccncc3)C2)cc1Cl (stereo not given)		25.2	1.03 µM (active)	
Cc1[nH]c2ccccc2c1/C=N/NC(=O)c1cc(C(C)C)[nH]n1	-1.1% (inactive)	17.7		
CC(C)N(Cc1ccccc1)C(=O)COc1ccccc1	12.5% (inactive)	2.07		
COc1ccccc1-[n+]1c(C)cc(/C=C2\Sc3ccccc3N2C)cc1C		-16.5	0.082 µM (active)	
O=C(Nc1cccc(-n2cnnn2)c1)c1ccoc1COc1ccc(Cl)cc1		-18.1	29.1 µM (active)	
CC(C)CCNC(=O)C1CCCN1C(=O)NC1CCCCC1 (stereo not given)	0.129% (inactive)	-5.55		

SMILES	lipid storage change, negative = inhibition	cell number change [%]	Potency	outcome
COc1ccc(/C=N/OCC(=O)N2CC3(C)CC2CC(C)(C)C3)cc1 (stereo not given)	0.198% (inactive)	10.1		
CS(=O)(=O)Nc1ccc(C(=O)NC2CCCC2)cc1		-0.712	2.91 µM (active)	
C/C=C\C=C\C(=O)Nc1cccc(C2=NOC3(C2)C[C@H](C(N)=O)N(C(=O)c2ccccc2C(=O)c2ccccc2)C3)c1 (stereo not given in full)	8.24% (inactive)	1.47		
S=c1[nH]nc(-c2cc(-c3ccccc3)n[nH]2)n1/N=C/C=C/c1ccccc1		5.92		inactive
CCOC(=O)C1CCCN(S(=O)(=O)c2ccc(Br)s2)C1 (stereo not given)		-14.8		inactive
COc1cc(OC)cc(C(=O)/C=C2\Sc3ccccc3N2C)c1	0.116% (inactive)	2.87		
CC(=O)NNC(=O)c1[nH]c2ccc(Cl)cc2c1-c1ccccc1	24.7% (inactive)	19.7		
O=C1C(Cl)=C(Nc2ccc3cn[nH]c3c2)C(=O)c2ccccc21		-29.2	5.8 µM (active)	
CN(CC(=O)Nc1cccc(F)c1)C(=O)c1cc(-c2ccccc2)nc2ccccc12	3.36% [at 0.0737 µM] (inactive)			
CCc1cccc(NC(=O)C2CCCN(S(=O)(=O)c3ccc4[nH]c(=O)ccc4c3)C2)c1 (stereo not given)		16		inactive
COCCNC(=O)C(=O)NCCN1CCOCC1	-0.917% (inactive)	-14.6		
COc1ccc(NC(=O)CN2C(=O)CC(C)S(=O)(=O)c3ccccc32)cc1 (stereo not given)		4.2		inactive
CCOC(=O)c1c(NC(=S)N2CCOCC2)sc2c1CCN(C(=O)OCC)C2	-15.8% (inactive)	-10.4		
O=C(CSc1nc2ccc(S(=O)(=O)N3CCOCC3)cc2[nH]1)N1CCOCC1		8.23	18.4 µM (active)	
CCN(C(=O)CSc1nc2ccc(OC)cc2[nH]1)C1CCS(=O)(=O)C1 (stereo not given)	23% (inactive)			
COc1cccc(NC(=O)CN(C)C(=O)c2cn(-c3ccccc3)nc2-c2cccnc2)c1	-11.3% (inactive)	-3.75		
CN1CCCC(OC(=O)c2cc(Cl)cc(Cl)c2)C1 (stereo not given)	6.18% (inactive)	-19.2		
O=C(O)CN1C(=O)CSc2ccccc21	-0.578% (inactive)	2.34		
CCOc1ncccc1-c1nc(-c2cccs2)no1	21.8% (inactive)	-0.414		
CCc1cc2c(COC(=O)c3cc(S(=O)(=O)N4CCOCC4)ccc3F)cc(=O)oc2cc1O		-14.4	18.4 µM (active)	
CCN(CC#CCC(O)(c1ccccc1)c1ccccc1)C(C)C	-6.31% (inactive)	1.67		
O=C(O)C1CC=CCC1C(=O)Nc1cc(Cl)ccc1Cl (stereo not given)	3.72% (inactive)	-10.1		
CC(C)C[C@H](NC(=O)C1(c2ccccc2)CCN(C(=O)[C@H]2CSCN2C(=O)OC(C)(C)C)CC1)C(=O)O	-0.167% (inactive)			
Cc1cc(NC(=O)COC(=O)c2ccccc2[N+](=O)[O-])no1	11.3% (inactive)	-0.913		

SMILES	lipid storage change, negative = inhibition	cell number change [%]	Potency	outcome
O=C(CN1C(=O)NC2(CCCC2)C1=O)Nc1cc(S(=O)(=O)N2CCOCC2)ccc1OCC(F)(F)F	0.0733% (inactive)	18		
Cc1c(C(=O)N(C)Cc2ccccc2)oc2ccc(S(=O)(=O)N3CCCC3)cc12	20.7% (inactive)	-25.2		
Cc1ccc(Cl)cc1NC(=S)N(CCN(C)C)C(C)c1ccccn1 (stereo not given)	6.34% (inactive)	25.6		
O=C(NCCN1C(=O)S/C(=C\c2ccc(F)cc2)C1=O)c1cccc(S(=O)(=O)N2CCOCC2)c1			13 µM (active)	
CC(=O)c1ccc(OCC(=O)Nc2ccccc2N2CCCC2)cc1	-11.1% (inactive)	-18		
Cc1cc(=O)[nH]c(SCC2(O)C3CC4CC(C3)CC2C4)n1 (stereo not given)		-7.4	29.1 µM (active)	
Fc1ccccc1CNc1ccc(Cl)cc1	12.9% (inactive)	-4.41		
CCOc1ccc(-c2nnn(CC(=O)NCc3cccs3)n2)cc1	7.4% (inactive)	-5.47		
CN1CCN(c2oc(-c3ccco3)nc2S(=O)(=O)c2ccccc2)CC1	15.9% (inactive)	0.475		
CCn1c(NCc2ccco2)nc2c1c(=O)n(C)c(=O)n2C	2.27% (inactive)	-2.38		
O=C(Nc1ccccn1)c1sc2cccc(F)c2c1Cl	1.57% (inactive)	9.28		
COc1ccc(Cl)cc1NC(=O)NCC1CCN(Cc2cc(C)ccc2C)CC1	-4.05% (inactive)	-15.2		
CCC(C(=O)NC1CCCCC1)N(Cc1cccs1)C(=O)c1snc(C(N)=O)c1N (stereo not given)	23.1% (inactive)			
COC(=O)[C@@H](NC(=O)NC1CCCCC1C)C(C)C (stereo not given in full)	11.5% (inactive)	5.72		
CN1C(=O)/C(=C/c2ccccc2Cl)Sc2ccc(C(=O)NCc3cccnc3)cc21	9.31% (inactive)	-7.77		
Cn1cnnc1Sc1ccc(C(F)(F)F)cc1[N+](=O)[O-]		20.3		inactive
O=C(O)CCC(=O)Nc1ccc(S(=O)(=O)c2ccc(NC(=O)CCC(=O)O)cc2)cc1	25% (inactive)	14.2		
Cc1cccc([C@@H]2[C@@H]3C(=O)N(Cc4ccccc4)C(=O)[C@@H]3[C@]3(Cc4ccccc4)C(=O)N(c4ccc(C(F)(F)F)cc4)C(=O)N23)c1	21.6% (inactive)	5.02		
CCOC(=O)c1sc2nc(C)nc(SCC(=O)NC(C)CCc3ccccc3)c2c1C (stereo not given)				inactive
O=C(CSc1ccccn1)N1CCOCC1	-6.88% (inactive)	-9.67		
CC(C)NC(=O)C(Cc1ccccc1)N1C(=O)c2ccccc2C1=O (stereo not given)	0.505% (inactive)	-13.7		
COc1ccc(S(=O)(=O)c2c(O)c3ccc(C(=O)Nc4ccccc4)cc3[nH]c2=O)cc1	26.4% (inactive)	23		
Cc1coc(=N)n1CC(=O)c1ccc(Cl)cc1	12.1% (inactive)	10.4		
CN(C(=O)COC(=O)CCc1nc2ccccc2c(=O)[nH]1)C1CCS(=O)(=O)C1 (stereo not given)	-17.9% (inactive)	-1.94		

SMILES	lipid storage change, negative = inhibition	cell number change [%]	Potency	outcome
CCN(CC)CCNC(=O)c1ccc(NC(=O)c2ccc(F)cc2F)cc1	0.115% (inactive)	0.662		
COc1ccc(N2CCN(C(=O)CSc3nnc4c5cc(C)ccc5n(C)c4n3)CC2)cc1	-3.64% (inactive)	15.5		
CC(C)=CC(O)C/C(C)=C/COc1ccc2ccc(=O)oc2c1 (stereo not given)	5.31% (inactive)	-2.96		
COc1ccc2c(c1)CCC(C)N2C(=O)C(=O)c1c[nH]c2ccccc12 (stereo not given)	13.6% (inactive)			
CCN(CC)S(=O)(=O)c1ccc2oc(C(=O)NCC3COc4ccccc4O3)c(C)c2c1 (stereo not given)		-14.2	0.461 µM (active)	
O=C(O)c1ccc(-n2nnnc2SCc2ccccc2)cc1		17.8		inactive
Cc1cc(=O)oc2c(C)c(OCC(=O)N3CC[C@@]4(O)CCCC[C@H]4C3)ccc12		2.59	16.4 µM (active)	
Cc1ccc(N/C(N)=N/c2nc3c(c(=O)[nH]2)CCCC3)c(C)c1	-16.9% (inactive)	25.1		
O=C(N/N=C/c1cccc([N+](=O)[O-])c1)c1ccc2c(c1)OCCO2		23.7		inactive
COc1ccc(-n2ncc(C(C)NS(=O)(=O)c3ccc(C(C)=O)cc3)c2C)cc1 (stereo not given)	-20.7% (inactive)	-7.79		
CCn1c(=O)c(=O)[nH]c2c(=O)oc3ccc(S(=O)(=O)Nc4ccccc4)cc3c21		-26.4	13 µM (active)	
O=C1CCCc2ccccc2N1Cc1ccc(Cl)cc1	-16.9% (inactive)	-1.32		
CCN1CCN(c2cc(C)nc(-c3ccccc3O)n2)CC1	8.28% (inactive)	0.893		
O=S(=O)(NCCc1ccccn1)c1ccc(-c2ccccn2)s1	5.79% (inactive)	-6.49		
CCCCn1c(N)c(N(CC(C)C)C(=O)c2cnccn2)c(=O)[nH]c1=O	-3.52% (inactive)	-16.5		
CC(C)Oc1ccc(C(=O)Nc2c3c(nn2C(C)(C)C)CS(=O)(=O)C3)cc1	-14.1% (inactive)			
COC(=O)NC1CCC(NC(=O)OC)CC1 (stereo not given)	0.668% (inactive)	-8.14		
COc1ccc(CNc2nc(-c3ccccc3)nc3ccccc23)cc1OC	4% (inactive)	-4.67		
Cc1ccc(CNC(=O)CN2C(=O)c3ccccc3S2(=O)=O)cc1		20.7		inactive
CCC1CN(C(=O)N2CCC(C(=O)NCc3ccccc3OC)CC2)c2ccccc2O1 (stereo not given)	-7.34% (inactive)	16.5		
CC(=O)c1ccc(S(=O)(=O)N2CCN(CC(=O)Nc3ccc(Cl)c([N+](=O)[O-])c3)CC2)cc1		-15.2	29.1 µM (active)	
